# ALOX12 inh: blocks human arachidonate 12S-lipoxygenase; P18054; purified 12hLO, xylenol orange hydroperoxide absorbance; Potency, µM (titrated, usually from 108 µM), without a hit: top-dose activity change, negative = inhibition, most hits filed as inhibitors; 580,000 tested, 1.1% active; also: % is scaled to controls: 0 for no effect and ±100 for the full control effect
#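 Purified human 12hLO (150 nM final) in 25 mM Hepes, 0.01% Triton X-100, pH 7.0 was preincubated 15 min at room temperature with compound. Then 40 uM arachidonic acid was added, 30 min. Hydroperoxide was read by Fe-XO absorbance ratio 573/405 nm.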
# G9a inh: G9a (human) methyltransferase inhibition. 350,000 tested, 8.8% active. AID 504332. G9a H3K9 monomethylation, AlphaScreen, 2 h. Q96KQ7. Potency, µM (doses to about 102 µM), for inactives: at the top dose activity, negative = inhibition, hits mostly inhibitors; also: % is scaled to controls: 0 for no effect and ±100 for the full control effect; nearly all actives have a fitted effect of over 75% in size
# Target sequence (Q96KQ7 913-1193 limits assumed): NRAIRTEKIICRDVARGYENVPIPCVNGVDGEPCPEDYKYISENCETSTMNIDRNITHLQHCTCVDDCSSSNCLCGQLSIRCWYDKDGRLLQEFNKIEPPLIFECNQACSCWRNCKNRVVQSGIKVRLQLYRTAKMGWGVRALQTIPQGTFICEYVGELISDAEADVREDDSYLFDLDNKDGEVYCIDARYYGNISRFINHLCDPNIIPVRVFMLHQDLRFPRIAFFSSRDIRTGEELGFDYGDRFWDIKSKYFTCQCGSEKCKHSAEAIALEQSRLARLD
#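 AlphaScreen read-out: biotin-H3K9 peptide (500 nM) methylation by 20 nM enzyme with 20 uM SAM, 2 h at room temperature after 15 min compound preincubation; anti-monomethyl H3K9 antibody plus donor/acceptor beads, 10 min dark.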
# HP1b chromo inh: HP1-beta chromodomain-methylated histone interaction inhibition; P83916; AlphaScreen HP1-beta / biotin-H3K9me3 peptide binding; Potency, µM (series often up to 114 µM), without a hit: at the highest dose activity change, negative = inhibition, actives largely listed as inhibitors; 390,000 tested, 0.56% active; also: nearly all actives have a fitted effect of over 70% in size
# Target sequence (P83916 whole entry, looked up): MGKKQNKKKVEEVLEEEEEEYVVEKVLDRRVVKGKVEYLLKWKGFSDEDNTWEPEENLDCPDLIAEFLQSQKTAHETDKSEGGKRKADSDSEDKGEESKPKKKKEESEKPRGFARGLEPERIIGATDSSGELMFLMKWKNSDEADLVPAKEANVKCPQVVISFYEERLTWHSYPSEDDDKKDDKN
#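 HP1-beta protein (50 nM final) preincubated 30 min at room temperature with biotinylated H3(1-18)K9me3 peptide (50 nM) in PBS pH 7.4, 0.01% Tween-20, then compound added for 30 min. AlphaScreen streptavidin donor/nickel chelate acceptor beads (10 ug/mL final), 30 min dark, luminescence read.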
# JMJD2A Tudor: inhibitors of human JMJD2A Tudor domain | AlphaScreen JMJD2A-Tudor / H3K4me3 peptide binding | Potency, µM (titrated, usually from 114 µM), for the others: at the top dose activity change, negative = inhibition, actives largely listed as inhibitors | 390,000 tested, 4.4% active | AID 504339; also: % is scaled to controls: 0 for no effect and ±100 for the full control effect; nearly all actives have a fitted effect of over 50% in size
# Sfp inh: Sfp phosphopantetheinyl transferase inhibition; AID 1490; Biochemical Sfp PPTase activity, qHTS; 310,000 tested, 3.5% active; Potency, µM, for the others: largest response in the series, negative = inhibition, usual class: inhibitors; Q9F4F7;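 also: the enzyme is Sfp with the accession as filed and its product quenches rhodamine fluorescence; 0% = enzyme reaction without inhibitor and -100% = no enzyme wells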
#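 Fluorescence-quenching assay: 15 nM Sfp-PPTase preincubated 15 min at room temperature with compound, then 5 uM rhodamine-CoA and 12.5 uM BHQ-2-labelled YbbR peptide added. Fluorescence (ex 525/em 598 nm) read at start and after 30 min; difference gives rate.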
# BAZ2B block: blocks human BAZ2B; Q9UIF8; AlphaScreen BAZ2B-H3K14Ac peptide displacement; Potency, µM (top dose mostly 114 µM), for inactives: top-dose activity change, negative = inhibition, hits mostly inhibitors; 360,000 tested, 4.4% active; AID 504333; also: % is scaled to controls: 0 for no effect and ±100 for the full control effect; nearly all actives have a fitted effect of over 60% in size
#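 Complex of BAZ2B and biotin-H3K14Ac (50 nM apiece) forms over 30 min at RT, then faces library compounds up to 110 uM for another 30 min; AlphaScreen beads added, 20 min dark incubation, luminescence read.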
# Active calls of the source: *; ? = inconclusive; · = not tested or not shown; [ ] = dose if it differs, or a comment. Only some compounds are listed: those with a hit (about 8.7% of all), similar ones and a draw of the others. Calls follow the shape of the dose curve; as a rule, active = well fitted curve in the direction sought with a large enough effect; inconclusive = small, poorly fitted or top-dose-only effect, or another doubt; inactive = no such curve, though single readings can be large; an effect the other way counts as inactive or inconclusive. Potency is read from the fitted curve at half-maximal effect.
SMILES,ALOX12 inh,G9a inh,HP1b chromo inh,JMJD2A Tudor,Sfp inh,BAZ2B block
CC(=O)Nc1ccc(S(=O)(=O)N[C@H]2CO[C@H]3[C@@H]2OC[C@@H]3n2nnnc2Oc2ccc(-n3ccnc3)cc2)cc1,24%,·,·,·,·,·
CCn1c(N2CCN(C)CC2)nc2c1c(=O)[nH]c(=O)n2C,25%,·,·,·,·,·
CCOC(=O)c1cc(-c2ccc(OC)cc2)nc2ccc(Br)cc12,-10%,·,·,·,·,·
Cc1nc2ccccn2c1C(=O)N/N=C/c1ccc([N+](=O)[O-])o1,-26%,50µM*,?,40µM*,-16%,45µM*
Cc1ccccc1C(=O)c1cccn1CC(=O)NCC1CCCO1 (stereo not drawn),-3%,45µM*,24%,-16%,13%,8%
Cc1ccccc1C(=O)Nc1cccc(NC(=O)c2ncn[nH]2)c1,-1%,-9%,1%,-25%,8%,?
Cc1ccc(NC(=S)N(CCCN2CCOCC2)Cc2cccs2)c(C)c1,8%,?,-1%,-10%,25µM*,2%
Nc1ccc(Oc2ccc(Br)cc2)cc1,-1%,-10%[59 µM],?,?,31%,40µM*
NS(=O)(=O)c1ccc(CNC(=O)c2ccccn2)cc1,?,5%[59 µM],56%,4%[11.4 µM],-13%,79µM*
Cc1ccc(NC(=O)c2cc(=O)c3ccc(C)c(C)c3o2)cc1Cl,0%,·,·,·,·,·
CC(C)(C)c1nc(SCC(=O)NCc2ccco2)c2ccccc2n1,?,50µM*,8%,-31%,-17%,?
COc1ccc(OC)c(NC(=O)CCN2CCN(Cc3ccccc3)CC2)c1,?,50µM*,14%,-31%,4%,-9%
CCOc1c(CN(C)C(=O)C(c2ccc(F)cc2)N(C)C)cccc1OC (stereo not drawn),43%,·,·,·,·,·
COC(=O)c1ccc2nc(NC(=O)CN3C(=O)CCC3=O)sc2c1,-28%,-7%[2.33 µM],-6%,-21%[11.4 µM],28µM*,56µM*
Cc1ccc(S(=O)(=O)c2nc(-c3ccccc3)oc2N2CCCCCC2)cc1,-25%,?,?,-30%,·,-38%
CCOc1ccc(NC2=NCC(=O)N2CCc2ccccc2)cc1,-12%,?,23%,-6%,-1%,79µM*
CCCC(c1nnnn1CCOC)N1CCN(C(=O)c2ccco2)CC1 (stereo not drawn),?,45µM*,11%,?,-1%,?
Oc1ccc(NC(=S)N=Nc2c(O)[nH]c3ccccc23)cc1,?,50µM*,?,?,-8%,-15%
CCOC(=O)C1=C(CS(=O)(=O)c2ccc(F)c(C)c2)NC(=O)NC1c1ccc(F)c(F)c1 (stereo not drawn),?,4%[59 µM],14%,-25%,·,-6%
Cc1cccc(C)c1OCc1nnc(SCC(=O)Nc2cccc(C(=O)N3CCOCC3)c2)n1C,4%,9%[59 µM],9%,?,16%,-3%
Cc1ccc(S(=O)(=O)c2cc3c(cc2NC(=O)COc2ccc(C)cc2C)n(C)c(=O)n3C)cc1,-23%,·,·,·,·,·
O=C(Nc1ccccc1-c1nc2ccccc2s1)c1cc(Cl)cc(Cl)c1,-26%,20%[59 µM],12%[57 µM],4%,·,6%
CCOC(=O)C(C)Sc1ccc2nnc(-c3ccc(OCC)cc3)n2n1 (stereo not drawn),·,·,17%[57 µM],0%[57.1 µM],·,·
COCCn1c(C)nnc1-c1cc(-c2cccc(N(C)C)c2)ccn1,42%[176 µM],·,·,·,·,·
NC(=O)[C@@H]1CCCNc2c(I)cc([N+](=O)[O-])cc2C(=O)N[C@@H](CCC(=O)O)C(=O)N[C@@H](CO)C(=O)N1,·,35µM*,39%,-6%,10%,-5%
Cc1ccccc1N1CC(=O)N(c2ccccc2C)CC1=O,-25%,10%,37%,1%,17%,6%
CCCc1ccc(S(=O)(=O)N(C)CC2CCOCC2)cc1,11%,·,·,·,·,·
O=C(Nc1cccc(S(=O)(=O)N2CCCCC2)c1)c1ccc(OCC2CCCO2)cc1 (stereo not drawn),-18%,56µM*,23%,-13%,17%,·
